Laboratory results reported in PubChem BioAssay (NCI).
Values joined by “and” are separate entries in the source; they are usually repeats but may differ in a detail not shown here. Equal entries are not always repeated. Compounds without any hit were thinned out: in the full panel of roughly 83,000, 20% have a hit.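 Testing used 96-well plates and a 48-hour single-concentration exposure. Example: -40 means 40% of the starting cells died.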 Active and inactive are the calls of the source. The calls were made as follows: active = growth percent below 10; inactive = the rest.

What was measured:
Test in all cases: NCI-60 one-dose screen, 48 h (100 = growth as untreated, 0 = no growth, -100 = all killed)
Settings in all cases: 10 µM unless noted
NCI-H23 lung = system: NCI-H23 lung
NCI-H226 lung = system: NCI-H226 lung
NCI-H322M lung = system: NCI-H322M lung
HOP-62 NSCLC = system: HOP-62 NSCLC
NCI-H460 lung = system: NCI-H460 lung
HOP-92 NSCLC = system: HOP-92 NSCLC
NCI-H522 lung = system: NCI-H522 lung
A549/ATCC NSCLC = system: A549/ATCC NSCLC
786-0 renal = system: 786-0 renal
COLO 205 colon = system: COLO 205 colon
DU-145 prostate = system: DU-145 prostate
K-562 leukemia = system: K-562 leukemia
MALME-3M melanoma = system: MALME-3M melanoma
MDA-MB-231 breast = system: MDA-MB-231 breast
RXF 393 renal = system: RXF 393 renal
SF-268 CNS = system: SF-268 CNS
SF-295 CNS = system: SF-295 CNS
SF-539 CNS = system: SF-539 CNS
UACC-257 melanoma = system: UACC-257 melanoma
M14 melanoma = system: M14 melanoma

Measured: growth

CC1=CC(C)(C)NC(=S)N1c1ccc(Cl)cc1
inactive: NCI-H23 lung 101% and 99% | NCI-H226 lung 99% and 103% | NCI-H322M lung 98.2% | HOP-62 NSCLC 108% and 102% | NCI-H460 lung 101% and 112% | HOP-92 NSCLC 114% | NCI-H522 lung 93.7% and 92.4% | A549/ATCC NSCLC 98% and 104% | 786-0 renal 99.8% and 97.7% | COLO 205 colon 109% and 100% | DU-145 prostate 105% and 110% | K-562 leukemia 97.7% and 92.6% | MALME-3M melanoma 99.7% | MDA-MB-231 breast 101% and 99.3% | RXF 393 renal 104% and 121% | SF-268 CNS 101% and 100% | SF-295 CNS 101% and 111% | SF-539 CNS 98.7% and 106% | UACC-257 melanoma 98.6% and 105% | M14 melanoma 102% and 95%

NNCCc1ccccc1
inactive: NCI-H23 lung 103% and 88.8% | NCI-H226 lung 93.3% and 75.7% | NCI-H322M lung 95.2% | HOP-62 NSCLC 104% and 103% | NCI-H460 lung 115% and 105% | HOP-92 NSCLC 83.1% and 102% | NCI-H522 lung 92.1% and 94.1% | A549/ATCC NSCLC 108% and 90.5% | 786-0 renal 95.2% and 106% | COLO 205 colon 96.5% and 103% | DU-145 prostate 122% and 108% | K-562 leukemia 91.5% and 105% | MALME-3M melanoma 82.1% | MDA-MB-231 breast 93.4% and 83.5% | RXF 393 renal 122% and 80.3% | SF-268 CNS 108% and 96.1% | SF-295 CNS 106% and 92% | SF-539 CNS 96.9% | UACC-257 melanoma 121% | M14 melanoma 101% and 96.1%

Cc1ccc(-c2nc([P+](c3ccccc3)(c3ccccc3)c3ccccc3)c(Nc3ccccc3)o2)cc1
inactive: NCI-H226 lung 20.2% | DU-145 prostate 13.2% | SF-268 CNS 10.6%
active: NCI-H23 lung -6.49% | NCI-H322M lung 4.01% | HOP-62 NSCLC -16.4% | NCI-H460 lung -45.3% | HOP-92 NSCLC -14.4% | NCI-H522 lung -33.5% | A549/ATCC NSCLC 4.95% | 786-0 renal -24.5% | COLO 205 colon -62.8% | K-562 leukemia 0.731% | MALME-3M melanoma -44.1% | MDA-MB-231 breast -36.5% | RXF 393 renal -31.7% | SF-295 CNS -21% | SF-539 CNS -76.6% | UACC-257 melanoma -13.5% | M14 melanoma -40.4%

N#C/C(=C\c1ccccc1Cl)c1cc2ccccc2[nH]1
inactive: NCI-H23 lung 82.8% | NCI-H226 lung 75.2% | NCI-H322M lung 89.5% | HOP-62 NSCLC 65.3% | NCI-H460 lung 90.5% | HOP-92 NSCLC 37.3% | NCI-H522 lung 82.5% | A549/ATCC NSCLC 90.5% | 786-0 renal 99.6% | COLO 205 colon 105% | DU-145 prostate 100% | K-562 leukemia 70.5% | MALME-3M melanoma 92.8% | MDA-MB-231 breast 68.7% | RXF 393 renal 102% | SF-268 CNS 96.3% | SF-295 CNS 93.9% | SF-539 CNS 89.4% | UACC-257 melanoma 94.2% | M14 melanoma 91.8%

O=C(N=Nc1c(O)[nH]c2ccccc12)Nc1ccccc1Cl
inactive: NCI-H23 lung 80.1% | NCI-H226 lung 87.1% | NCI-H322M lung 73.5% | HOP-62 NSCLC 104% | NCI-H460 lung 92.1% | HOP-92 NSCLC 90.3% | NCI-H522 lung 78.6% | A549/ATCC NSCLC 107% | 786-0 renal 96.9% | COLO 205 colon 105% | DU-145 prostate 98.8% | K-562 leukemia 88.1% | MALME-3M melanoma 96.9% | MDA-MB-231 breast 85.1% | RXF 393 renal 101% | SF-268 CNS 96.8% | SF-295 CNS 94.1% | SF-539 CNS 95.7% | UACC-257 melanoma 92% | M14 melanoma 94.7%

Cc1ccc(-c2nc(C#N)c(S(=O)(=O)N(C)C)o2)cc1
inactive: NCI-H23 lung 89.2% | NCI-H226 lung 103% | NCI-H322M lung 91.1% | HOP-62 NSCLC 96.7% | NCI-H460 lung 110% | HOP-92 NSCLC 103% | A549/ATCC NSCLC 102% | 786-0 renal 96.4% | COLO 205 colon 16.7% | DU-145 prostate 103% | K-562 leukemia 12.3% | MALME-3M melanoma 52.6% | MDA-MB-231 breast 88.1% | RXF 393 renal 105% | SF-268 CNS 104% | SF-295 CNS 100% | SF-539 CNS 102% | UACC-257 melanoma 94.8% | M14 melanoma 64.3%
active: NCI-H522 lung -0.0776%

CC1=C2[C@@H](CC1)[C@]1(C)O[C@@](C(C)C)(C[C@H]1OC(=O)CO)[C@H]2OC(=O)C1CC1c1ccccc1 (stereo not given in full)
inactive: NCI-H23 lung 92.8% | NCI-H226 lung 78.2% | NCI-H322M lung 84.7% | HOP-62 NSCLC 82.4% | NCI-H460 lung 85.6% | HOP-92 NSCLC 87.3% | NCI-H522 lung 73.9% | A549/ATCC NSCLC 73.9% | 786-0 renal 91.2% | COLO 205 colon 107% | DU-145 prostate 100% | K-562 leukemia 67.7% | MALME-3M melanoma 91.7% | MDA-MB-231 breast 89.7% | RXF 393 renal 69.3% | SF-268 CNS 76.2% | SF-295 CNS 67.4% | SF-539 CNS 101% | UACC-257 melanoma 88.8% | M14 melanoma 88.3%

C=C(C)[C@@H]1CC[C@]2(C(=O)O)CC[C@]3(C)[C@H](CC[C@@H]4[C@@]5(C)CCC(N)C(C)(C)[C@@H]5CC[C@]43C)[C@@H]12 (stereo not given in full)
inactive: NCI-H23 lung 81.5% | NCI-H226 lung 100% | NCI-H322M lung 68.9% | HOP-62 NSCLC 80.4% | NCI-H460 lung 33.1% | HOP-92 NSCLC 88.1% | NCI-H522 lung 11.7% | A549/ATCC NSCLC 47.9% | DU-145 prostate 33.1% | MDA-MB-231 breast 18.3% | RXF 393 renal 81.3% | SF-268 CNS 91.3% | SF-295 CNS 73.7% | SF-539 CNS 96.5% | UACC-257 melanoma 93.2% | M14 melanoma 27.1%
active: 786-0 renal 0.398% | COLO 205 colon -21.4% | K-562 leukemia -28.2% | MALME-3M melanoma -61.3%

Nc1[nH]nc(Nc2ccccc2)c1-c1nc2ccccc2s1
inactive: NCI-H23 lung 24.2% | NCI-H226 lung 57.3% | NCI-H322M lung 37.6% | HOP-62 NSCLC 28.6% | A549/ATCC NSCLC 20% | 786-0 renal 10.2% | COLO 205 colon 64.2% | DU-145 prostate 27.8% | MALME-3M melanoma 83.4% | RXF 393 renal 36.3% | SF-268 CNS 31% | SF-295 CNS 28.6% | SF-539 CNS 55.1% | UACC-257 melanoma 50.6%
active: NCI-H460 lung 5.94% | HOP-92 NSCLC -15.8% | NCI-H522 lung -44.6% | K-562 leukemia 4.83% | MDA-MB-231 breast -17% | M14 melanoma 6.41%
